Fam108B inh: mouse Fam108B serine hydrolase inhibitors, primary screen, counter-screen for RBBP9 inhibitor project, biochemical, fluorescence polarization. recombinant Fam108B, FP-Rh probe fluorescence polarization. inhibition, % at 9.51 µM. actives 0.33% (n = 300,000). AID 1947, 2009;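 active means inhibition above the screen mean inhibition plus 3 SD, computed separately per campaign, cut at about 18% in these data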;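 further: inhibitors lower polarization as less probe binds the enzyme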
PAD4 FP inh: human PAD4 inhibitors, primary screen, biochemical, fluorescence polarization, 1536-well format; Protein-arginine deiminase type-4 (Homo sapiens), Q9UM07; recombinant PAD4, RCA probe fluorescence polarization; inhibition, % at 6.36 µM; actives 0.41% (n = 330,000); AID 485272, 2010;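 active means percent inhibition above a cutoff equal to the mean of all tested compounds plus 3 SD, cut at about 15% in these data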
GSTO1 counter: inhibitors of recombinant GSTO1, primary screen, counter-screen for RBBP9 inhibitor project, biochemical, fluorescence polarization. Glutathione S-transferase omega-1 (Homo sapiens), P78417. activity-based probe fluorescence polarization. inhibition, % at 5.96 µM. actives 1.1% (n = 300,000);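 active means inhibition above the campaign mean inhibition plus 3 SD, cut at about 35% in these data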
Target sequence (P78417 whole entry, looked up): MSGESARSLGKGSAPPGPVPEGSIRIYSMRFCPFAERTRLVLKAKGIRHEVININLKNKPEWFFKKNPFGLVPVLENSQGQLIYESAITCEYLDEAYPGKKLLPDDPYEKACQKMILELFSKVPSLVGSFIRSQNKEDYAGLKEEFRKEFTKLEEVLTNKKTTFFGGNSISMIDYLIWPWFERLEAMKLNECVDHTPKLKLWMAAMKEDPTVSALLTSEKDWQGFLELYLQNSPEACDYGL
PME-1 primary: PME-1 inhibitors via competitive probe labeling, primary screen, biochemical, fluorescence polarization, FP-Rh probe, HTS. inhibition, % at 5.9 µM. recombinant PME-1. AID 2130, 2009. actives 0.53% (n = 320,000). Protein phosphatase methylesterase 1 (Homo sapiens), Q9Y570;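 active means inhibition above the campaign mean of all compounds plus 3 SD, cut at about 26% in these data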;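 further: competitive labeling of PME-1 active site by serine hydrolase directed probe; inhibitors block probe labeling so polarization falls and inhibition rises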
Target sequence (Q9Y570 whole entry, looked up): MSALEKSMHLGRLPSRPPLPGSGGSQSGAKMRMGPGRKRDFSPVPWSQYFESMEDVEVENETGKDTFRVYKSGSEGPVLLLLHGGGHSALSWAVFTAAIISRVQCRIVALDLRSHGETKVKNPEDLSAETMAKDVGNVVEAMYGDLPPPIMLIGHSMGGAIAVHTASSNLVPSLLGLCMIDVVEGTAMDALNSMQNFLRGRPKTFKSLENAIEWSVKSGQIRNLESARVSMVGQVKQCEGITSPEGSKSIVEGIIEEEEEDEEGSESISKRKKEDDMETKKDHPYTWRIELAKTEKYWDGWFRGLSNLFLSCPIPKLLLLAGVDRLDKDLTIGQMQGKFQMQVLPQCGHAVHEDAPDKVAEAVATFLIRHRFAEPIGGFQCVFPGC
pPAFAH FP inh: pPAFAH enzyme inhibitors, primary screen, biochemical, fluorescence polarization, human | Platelet-activating factor acetylhydrolase (Homo sapiens), Q13093 | recombinant pPAFAH, FP-rhodamine probe fluorescence polarization | inhibition, % at 3.39 µM | actives 1.5% (n = 330,000) | AID 463082, 2010;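 active means inhibition above the mean inhibition across the screen plus 3 SD, cut at about 25% in these data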;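 further: inhibitors block binding of the rhodamine activity-based probe so polarization drops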
Numbers stand for hits; n = inactive; x = no result given. In the library only some 2.3% were active in any assay of this set; here they are far more common.

SMILES	Fam108B inh	PAD4 FP inh	GSTO1 counter	PME-1 primary	pPAFAH FP inh
COc1ccc(C2CC(=O)N3CN(c4ccc(C)c(Cl)c4)CSC3=C2C#N)cc1 (centres undefined)	n	n	n	n	n
CS(=O)(=O)c1cccc(-c2nnc(NC(=O)c3ccc4ncsc4c3)o2)c1	n	n	n	n	n
Cc1nc(C)c(C(=O)OCC(=O)Nc2ccccc2)s1	x	n	x	n	26
CC(C)(C)C(=O)COC(=O)c1ccc2c(c1)C(=O)N(Cc1ccco1)C2=O	n	n	n	n	n
Cc1ccc(NC(=O)CCCNC(=O)c2ccc(Cl)cc2)c(O)c1	n	n	n	n	n
N#Cc1ccccc1Cn1c(=O)n(Cc2ccc(C(=O)NCc3ccco3)cc2)c(=O)c2sccc21	n	n	n	n	n
O=S(=O)(Nc1ccc(Cl)cn1)c1ccc(Cl)cc1	n	n	n	n	n
Cc1ccccc1-n1c(SCC(=O)Nc2c(C)cccc2C)nc(O)cc1=O	n	n	n	n	31
O=C(Cc1n[nH]c(=O)c2ccccc12)OCC(=O)c1ccc(OC(F)F)cc1OC(F)F	n	n	n	n	n
O=c1[nH]n2c(=O)c3c([nH]c2c1N=Nc1cccc(C(F)(F)F)c1)CCCC3	n	n	n	71	28
COc1cc(S(=O)(=O)Nc2ccncc2)ccc1F	n	n	n	n	n
O=C(Cn1c(=O)cnc2ccccc21)N1CCN(S(=O)(=O)c2ccc(F)cc2)CC1	n	n	n	n	n
Fc1ccc(-n2cc(CNCCc3cccnc3)c(-c3ccccc3Cl)n2)cc1	n	n	n	n	n
Cc1ccc(C(C)(C)C)c(SCC(=O)Nc2nnc(C)s2)c1	n	n	n	n	n
CC(=O)Nc1ccc2nc(NS(=O)(=O)c3ccc(C)cc3)sc2c1	n	n	n	n	26.3
CCCCCCSc1ccc(-c2nc3ccc(C)cn3c2NCc2ccccc2)cc1OC	n	n	n	n	26
Cc1cc(S(=O)(=O)N2CCN=C2c2ccccc2)c(Cl)cc1Cl	n	n	n	n	n
NC(=O)/C(N=Nc1ccccc1)=N/Nc1ccccc1	n	n	n	n	n
Oc1c(Cl)cc(Cl)cc1C=Nc1cc(C(F)(F)F)ccc1N1CCc2ccccc2C1	n	n	n	n	27.8
COc1cccc(CNC(=O)c2cc3c(cc2Cl)N2CCCCCC2=NS3(=O)=O)c1	n	n	n	n	n
COc1ccc(NS(=O)(=O)c2cccc(NC(=O)C34CCC(CC3)C4)c2)cc1	n	n	n	n	26
O=C(Nc1ccc([N+](=O)[O-])cc1)Nc1nc(-c2ccc(Cl)s2)cs1	n	n	n	44	n
CCOc1ccc(C=NNc2ccc(S(=O)(=O)Nc3ccccc3C(=O)O)cc2[N+](=O)[O-])cc1OC	x	n	x	x	25
Cc1ccccc1CSc1nc2c(c(=O)[nH]1)CCCC2	n	n	n	n	50.5
O=C(OCC#CCSc1nnc(-c2ccncc2)o1)c1cccs1	n	n	37	n	n
SMILES	Fam108B inh	PAD4 FP inh	GSTO1 counter	PME-1 primary	pPAFAH FP inh
CC(=O)Nc1ccc(S(=O)(=O)Nc2cc([N+](=O)[O-])ccc2C)cc1	n	n	n	n	n
CCC(C)Sc1ccc(-c2nc3ccc(C)cn3c2NCc2ccccc2)cc1OC (centres undefined)	n	n	n	n	27
COc1cc(C2C(C#N)=C(N)Oc3c2ccc2ccccc32)ccc1OCC(=O)Nc1ccc(C)cc1 (centres undefined)	n	n	n	n	28
Cc1cc(C)c(C)c(OC(=O)c2sc(Cl)nc2C)c1	n	n	36	n	n
O=C1CCCC2=C1C(c1ccc(O)c(O)c1)c1c(ccc3ncccc13)N2 (centres undefined)	n	n	75	n	n
CC(=O)Nc1ccc(Nc2ccc3c4c(cc(=O)n3C)-c3ccccc3C(=O)c24)cc1	n	n	n	n	n
COc1cccc(N=Nc2c(=O)[nH]n3c(=O)c4c([nH]c23)CCC4)c1	n	n	n	36	n
COC(=O)/C(=C(O)\C=C\c1ccccc1[N+](=O)[O-])c1nc2ccccc2[nH]1	n	n	n	29	n
O=C(COC(=O)CCC1CCCC1)Nc1ccccc1OC(F)F	n	n	n	n	29
CCOC(=O)c1ccc(N2CCN(c3ccccc3F)CC2)c(NC(=O)Nc2cccc(OC)c2)c1	n	n	n	n	25.6
CCN(CC)CCNC(=S)NC(=O)c1cn(-c2ccccc2)nc1-c1ccc(OC)cc1	n	n	n	n	n
OC[C@@H](O)[C@@H](O)[C@H](O)[C@H](O)CO	n	n	n	n	n
COc1ccc(C2CC(c3ccccc3C(F)(F)F)=NN2c2ccc(S(N)(=O)=O)cc2)cc1 (centres undefined)	x	n	x	x	26.4
COc1ccc(NC(=O)Nc2nnc(N3CCCCC3C)s2)cc1OC (centres undefined)	n	n	n	50.2	n
Cc1cc(/C=N/n2c(COc3ccccc3C)nc3ccccc3c2=O)c(O)c([N+](=O)[O-])c1	n	n	n	n	n
CC1(c2ccc3ccccc3c2)NC(=O)N(CC(=O)Nc2cccc(S(=O)(=O)N3CCOCC3)c2)C1=O (centres undefined)	n	n	n	n	33
CCN(CC)S(=O)(=O)c1ccc(/C=C/C(=O)OCC(=O)NCc2ccco2)cc1	x	n	x	x	30
O=S1(=O)Nc2c(ccc3cccnc23)-c2ccccc21	n	n	55	n	27
O=C(N/N=C/C1CC2CCC1C2)c1c[nH]c2ccccc12 (centres undefined)	n	n	n	n	n
COc1ccc(NC(=O)COC(=O)CCc2ccc(S(=O)(=O)N3CCOCC3)cc2)c(OC)c1	x	n	x	x	n
COc1cccc(Oc2nc(-c3ccncc3)nc3ccccc23)c1	n	n	n	n	n
COc1ccc2[nH]cc(CCNC(=O)CCC3CCCCC3)c2c1	n	n	n	n	n
COc1ccc(C(=O)Cc2cc3ccccc3oc2=O)cc1	n	n	n	n	n
O=C(COc1ccc([N+](=O)[O-])cc1Cl)NCCN1C(=O)CSC1=O	x	n	x	x	n
CN(C(=O)COc1cc(=O)n(C)c2ccccc12)c1cccc(Cl)c1	n	n	n	n	28
SMILES	Fam108B inh	PAD4 FP inh	GSTO1 counter	PME-1 primary	pPAFAH FP inh
COc1ccc(NS(=O)(=O)c2cccc(C(=O)NN=Cc3ccc(OC)c(O)c3)c2)cc1	x	n	x	x	32
Cc1ccccc1Cc1c(C)nc2nc(SCC(=O)NCc3ccco3)nn2c1C	n	n	n	n	n
COc1ccc(OC)c(C2CC(=O)N3CN(c4ccccc4)CSC3=C2C#N)c1 (centres undefined)	n	n	n	n	n
CCOC(=O)c1c2c3c(cccc3[nH]c1=O)C(=O)c1ccccc1-2	n	n	n	n	n
COCCCn1c(=O)c2sccc2n2c(CCCC(=O)N(C)Cc3ccco3)nnc12	n	n	n	n	n
Cc1ccc(/C=N/Nc2cccc3cccnc23)c(O)c1	n	n	n	n	n

Compound activity from PubChem BioAssay.
